ChEMBL document CHEMBL3988442, “University of Dundee, Small-Polar-MMV Screening Library” (2021)
Out of some 67,000 compounds screened, about 300 (0.45%) showed an effect of 50% or more. Many of the other results were omitted from the sample, so strong results are more common in it than they were.

What follows are compounds tested against Polyketide synthase Pks13 (Mycobacterium tuberculosis (strain ATCC 25618 / H37Rv)) (UniProt I6X8D2) (assay: Mycobacterium tuberculosis Polyketide synthase 13 Thioesterase (PKS13)). Details: 30 µM.
Assay type: functional
Set-up: scale not given: in the data most compounds retested in dose-response had high values

Polyketide synthase Pks13 (Mycobacterium tuberculosis (strain ATCC 25618 / H37Rv)), sequence (I6X8D2 whole entry): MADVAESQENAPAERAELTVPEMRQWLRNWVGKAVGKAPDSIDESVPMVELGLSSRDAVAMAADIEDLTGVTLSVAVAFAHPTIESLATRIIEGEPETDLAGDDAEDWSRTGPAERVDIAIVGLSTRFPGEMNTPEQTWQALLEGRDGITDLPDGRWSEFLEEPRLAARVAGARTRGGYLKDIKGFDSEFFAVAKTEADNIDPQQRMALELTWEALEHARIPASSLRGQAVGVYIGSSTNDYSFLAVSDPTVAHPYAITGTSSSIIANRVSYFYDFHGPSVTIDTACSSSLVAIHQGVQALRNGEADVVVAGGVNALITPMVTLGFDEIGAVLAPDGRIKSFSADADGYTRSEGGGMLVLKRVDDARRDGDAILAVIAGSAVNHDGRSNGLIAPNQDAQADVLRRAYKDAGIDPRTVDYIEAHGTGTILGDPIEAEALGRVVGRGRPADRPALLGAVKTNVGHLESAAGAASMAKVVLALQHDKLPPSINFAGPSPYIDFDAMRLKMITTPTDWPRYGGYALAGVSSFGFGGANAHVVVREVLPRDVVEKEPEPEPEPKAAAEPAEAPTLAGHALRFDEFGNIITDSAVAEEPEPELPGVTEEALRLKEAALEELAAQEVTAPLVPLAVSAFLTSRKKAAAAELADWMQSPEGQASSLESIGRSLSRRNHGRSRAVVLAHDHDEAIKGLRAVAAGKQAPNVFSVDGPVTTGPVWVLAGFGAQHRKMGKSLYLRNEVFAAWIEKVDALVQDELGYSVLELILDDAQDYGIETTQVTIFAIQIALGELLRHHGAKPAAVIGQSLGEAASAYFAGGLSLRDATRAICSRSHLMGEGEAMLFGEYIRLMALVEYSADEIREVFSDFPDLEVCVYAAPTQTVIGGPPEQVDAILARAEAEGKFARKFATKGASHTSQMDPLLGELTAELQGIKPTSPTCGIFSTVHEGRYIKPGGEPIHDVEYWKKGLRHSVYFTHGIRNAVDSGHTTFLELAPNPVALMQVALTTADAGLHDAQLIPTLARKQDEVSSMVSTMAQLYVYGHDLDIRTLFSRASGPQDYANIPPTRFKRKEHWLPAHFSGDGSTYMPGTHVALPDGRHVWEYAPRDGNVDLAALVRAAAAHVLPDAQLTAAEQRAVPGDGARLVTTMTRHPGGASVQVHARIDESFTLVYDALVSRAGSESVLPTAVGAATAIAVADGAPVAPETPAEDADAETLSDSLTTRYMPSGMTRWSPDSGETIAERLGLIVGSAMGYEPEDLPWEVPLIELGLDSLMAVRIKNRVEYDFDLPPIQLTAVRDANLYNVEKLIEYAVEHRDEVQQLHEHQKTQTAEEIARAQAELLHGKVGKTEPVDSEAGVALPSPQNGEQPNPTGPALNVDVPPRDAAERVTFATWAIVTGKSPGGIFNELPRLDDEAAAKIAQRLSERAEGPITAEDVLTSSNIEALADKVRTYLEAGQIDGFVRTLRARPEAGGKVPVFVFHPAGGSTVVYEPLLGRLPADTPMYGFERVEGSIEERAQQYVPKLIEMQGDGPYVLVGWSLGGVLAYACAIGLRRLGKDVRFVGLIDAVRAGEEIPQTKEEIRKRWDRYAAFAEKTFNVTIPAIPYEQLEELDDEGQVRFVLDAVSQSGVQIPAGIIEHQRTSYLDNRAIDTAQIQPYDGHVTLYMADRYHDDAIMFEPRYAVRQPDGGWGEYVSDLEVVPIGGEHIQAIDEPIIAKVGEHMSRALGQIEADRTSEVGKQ

Row | SMILES | Percent Effect [%]
1 | CCOC(=O)[C@]12CCCN(Cc3ccsc3)C[C@H]1CN(CCOC)C2 | -32.4
2 | CNC(=O)[C@H]1C[C@@H]2CN(Cc3csc(C)n3)C[C@@H]2N1S(C)(=O)=O | -33.5
3 | c1ccc2c(c1)CN(c1ncnc3sc4c(c13)CCNC4)CCO2 | 63
4 | O=S(=O)(c1ccc(N2CCCCC2)c2nonc12)N1CCCCC1 | 29.3
5 | Cn1ccc(C(=O)NCc2cccc(N3CCCCC3=O)c2)cc1=O | 14.5
6 | CC(=O)NC(C)C(=O)Nc1ccc(OCc2cccc(F)c2)cc1C (centres undefined) | -35.8
7 | CCNC(=O)CCC(=O)N1CCC(Oc2cc(C)ccc2C)CC1 | -5.09
8 | CC(=O)N1CCS(=O)(=O)[C@@H]2CCN(CC(C)C)CC[C@@H]21 | -16.8
9 | CCOC(=O)N1CCN(C(=O)C2CC(=O)N(c3ccccc3Br)C2)CC1 (centres undefined) | 50.9
10 | CC(NC(=O)Nc1cccnc1N1CCCC1)c1nncn1C (centres undefined) | 56
11 | O=C(c1cnccn1)N1CC[C@H]2C[C@@H](c3ccncn3)O[C@@H]2C1 | -4.56
12 | COCCCN1CCN([C@@H]2c3ccccc3C3(CCNCC3)[C@H]2O)CC1 | -9.22
13 | c1ccc(CO[C@@H]2C[C@H]3CN(c4ncccn4)CCN3C2)nc1 | -22
14 | CNCc1cn(C[C@H]2C[C@@H]3CCN2C[C@@H]3C(=O)NC2CCCCC2)nn1 | -24.7
15 | COCCN1C(=O)[C@H]2CC[C@@H]1CN(c1ncccn1)C2 | 1.06
16 | CC(C)Nc1nc2c(cc1C(=O)NCC1CC1)CCN(CC1CC1)CC2 | 69.4
17 | CC(C)CN1CC[C@@H]2[C@@H]1CCN2C(=O)N(C)C | -18.3
18 | Cn1c(Cn2ncc(N3CCCC3)cc2=O)nc2ccccc21 | -18.2
19 | CCOCC1CCCN(C(=O)NCc2ccc(-c3ccn[nH]3)cc2)C1 (centres undefined) | 56.4
20 | Cn1cc(Br)c(C(=O)NCCn2cc(Br)cn2)n1 | -18.6
21 | Cc1cccc(CN2C(=O)CC[C@@H]3[C@H]2CCN3C(=O)c2ccsc2)n1 | -13.6
22 | C[C@H]1C[C@@H]2CCN(C(=O)c3cccn3C)C[C@H]2O1 | -23.4
23 | CCCN1CCN(C(=O)c2ccc3ccccc3n2)[C@H]2CS(=O)(=O)C[C@H]21 | 11.6

Row | SMILES | Percent Effect [%]
24 | O=C1O[C@@H]2CN(C3CCOCC3)C[C@@H]2N1CCCc1ccc(F)cc1 | 1.75
25 | Cc1noc(C)c1C(=O)N1CCCCC1c1cc(C)n2ccnc2n1 (centres undefined) | -1.89
26 | CCS(=O)(=O)CCN1CCC(N(C)Cc2noc(C(C)C)n2)C1 (centres undefined) | -4.58
27 | CC(C)Nc1nc2c(cc1C(=O)N(C)C)CCNCC2 | 0.822
28 | O=C1CCCN1Cc1ncn2c1CN(C(=O)NC1CCCC1)CCC2 | 60.1
29 | CC(C)c1noc(CN(CCC2CCCCC2)CC(N)=O)n1 | -4.56
30 | O=c1ccc2c(n1Cc1ccncc1)CCN(Cc1ccoc1)CC2 | 6.04
31 | Cc1nc(-c2ccc(Cl)s2)sc1C(=O)O | 11.9
32 | CCc1nnc(CN2CCOC(Cn3cc(C)cn3)C2)o1 (centres undefined) | 52.7
33 | Fc1cnc(N2CC[C@@H](N3CCOCC3)[C@@H]2Cc2ccncc2)nc1 | -11.8
34 | CN(C)S(=O)(=O)N1C[C@H]2CCC[C@@]2(COCc2cccnc2)C1 | -34
35 | Cn1ccc(C(=O)N2C[C@@H]3CN(CC4CC4)CCO[C@@H]3C2)n1 | -15.9
36 | O=C(c1cccnc1)N1CCc2ncnc(N3CCOCC3)c2CC1 | -1.96
37 | Cc1cnc(N2CCN(C)CC2)nc1-c1ccnn1C | 4.24
38 | O=C(NCCc1ccccc1)N1C[C@H]2C[C@H](C(=O)N3CCCC3)[C@@H](C1)O2 | -28.3
39 | CN1CCCC[C@@H]2[C@H]1[C@@H](c1ccccc1)CCN2C(=O)c1ccccc1 | -32
40 | O=C(C[C@H]1[C@H]2CN(C(=O)CO)C[C@@H]12)Nc1cccnc1 | -10.3
41 | CC(=O)c1cccc(NS(=O)(=O)c2cc(C)c(C(=O)O)s2)c1 | 11.7
42 | CN1CCCC[C@@H]2[C@H]1[C@@H](c1ccccc1)CCN2C(=O)c1ccncc1 | 37.2
43 | CCCN1C(=O)[C@@H]2[C@@H](CCN2C(=O)COC)N(Cc2cccs2)C1=O | 26.9
44 | CC(=O)N1N=C(c2ccco2)OC1C(=O)NCC(C)C (centres undefined) | 52.5
45 | O=c1[nH]c(NCCCO)nc2c1C1(CCCC1)Cc1ccccc1-2 | 55.4
46 | CCc1nccn1CC(=O)N1C[C@H]2CC[C@@H]1CN(C(=O)N(C)C)C2 | -13.8

Row | SMILES | Percent Effect [%]
47 | O=S1(=O)C[C@@H]2[C@H](C1)N(Cc1ncc[nH]1)CCN2C/C=C/c1ccccc1 | 5.07
48 | Cn1cnc2c1C(COCC1CCOCC1)CN(Cc1ccccn1)C2 (centres undefined) | -19.7
49 | O=C(NCCCO)C1(N2CCCCC2)Cc2ccccc2C1 | -29.6
50 | Fc1ccccc1Cc1noc(CN2CC[C@@H]3CCCC[C@H]3C2)n1 | -29.1
51 | O=c1[nH]c(NC2CCCC2)nc2nccc(-c3cccs3)c12 | 72.5
52 | COc1ncccc1CN1C[C@H]2C[C@@H](C(=O)NCC3CC3)N(C)[C@H]2C1 | -7.18
53 | O=C(NC1CCC1)[C@H]1C[C@@H]2CN(C(=O)Nc3ccc(F)cc3)C[C@H]1O2 | 5.75
54 | Cc1ccc(N2CCC(C(O)Cc3ccccc3)CC2)nn1 (centres undefined) | -23.2
55 | CN1CCc2c(sc3c2C(=O)NC(/C=C/c2ccccc2)N3)C1 (centres undefined) | 33.3
56 | O=C(c1ccccc1)N1C[C@@H]2CC[C@H](C1)N(Cc1cc(F)ccc1Cl)C2 | 3.66
57 | CNC[C@H]1CC[C@H](c2cc(CN(C)C(=O)c3cnccn3)n(C)n2)CC1 | -6.04
58 | Cc1nc(-c2ccc(Cl)s2)sc1C(=O)N(C)CC(N)=O | 88.9
59 | O=C(c1ncccn1)N1C[C@H]2CCC[C@@]2(COCc2ccncc2)C1 | -14.6
60 | CC(=O)c1ccc(N2CCCC(CO)(Cc3ccccc3F)C2)nc1 (centres undefined) | -9.09
61 | COCCNC(=O)[C@@]12CCO[C@@H]1CCN(Cc1cc(C)on1)C2 | -12.3
62 | COc1ncc(-c2cc(-c3ccn(C)c3)nc(N)c2C#N)cn1 | 9.8
63 | Cc1noc(C)c1CN1C[C@@H]2OCCN(Cc3cnn(C)c3)[C@@H]2C1 | -27.8
64 | CN(C)c1nccc(-c2cnc(N(C)C)[nH]c2=O)n1 | 16.6
65 | COc1ccccc1N1CCC(CNS(=O)(=O)c2cccs2)C1 (centres undefined) | 80.9
66 | Cc1ccc2[nH]c(CO[C@H]3CN(c4ccc(C#N)cn4)C[C@H]3F)nc2c1 | 53.9
67 | O=C(O)C1c2nc[nH]c2CCN1Cc1ccc(-c2ccccc2)s1 (centres undefined) | -9.34
68 | Cc1ncc(CN2CCCC2)c2cc(C(=O)c3ccc(Br)cc3)oc12 | -4.91
69 | Cc1csc(CCNCc2cnc3c(c2)c(C)nn3C)n1 | -13.2
